A number with no mark means an inactive call. Records with an inconclusive call do not appear. The source made the active and inactive calls. Unless noted, the call rests on the fitted dose curve; in most records, active means well fitted curve in either direction with a large enough effect (not every such curve was filed as active); inconclusive means small, poorly fitted or top-dose-only effect, or another doubt; inactive means flat fitted curve, though single readings scatter.
Tests used:
[1] = target: Lysosomal acid glucosylceramidase (Homo sapiens) (UniProt P04062); experiment: Glucocerebrosidase-p2 (AID 348; in the data active means potency below about 10 µM; further: potency means the concentration at half of the fitted maximal effect); conditions: purified GBA, blue fluorogenic substrate, 40 min
Summary of the method: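 Normal human glucocerebrosidase (0.2 nM) with blue fluorogenic substrate (80 uM final) in citrate/phosphate pH 5.9 with 10mM sodium taurocholate, 0.01% tween-20; 40 min RT, NaOH/glycine stop; fluorescence Ex 365/Em 440; AC50 from a titration from 0.6 nM upwards.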

[2] = target: Glucocorticoid receptor (Homo sapiens) (UniProt P04150); experiment: GR-GFP Redistribution (AID 450;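 active means compounds whose dose series gives a full or clear partial fitted curve of increased nuclear translocation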; further: potency means the concentration at half of the fitted maximal effect); conditions: U2OS GR-GFP nuclear translocation, laser cytometry, 2 h
Sequence of Glucocorticoid receptor (Homo sapiens) (P04150 whole entry, looked up, the tested form may be a part): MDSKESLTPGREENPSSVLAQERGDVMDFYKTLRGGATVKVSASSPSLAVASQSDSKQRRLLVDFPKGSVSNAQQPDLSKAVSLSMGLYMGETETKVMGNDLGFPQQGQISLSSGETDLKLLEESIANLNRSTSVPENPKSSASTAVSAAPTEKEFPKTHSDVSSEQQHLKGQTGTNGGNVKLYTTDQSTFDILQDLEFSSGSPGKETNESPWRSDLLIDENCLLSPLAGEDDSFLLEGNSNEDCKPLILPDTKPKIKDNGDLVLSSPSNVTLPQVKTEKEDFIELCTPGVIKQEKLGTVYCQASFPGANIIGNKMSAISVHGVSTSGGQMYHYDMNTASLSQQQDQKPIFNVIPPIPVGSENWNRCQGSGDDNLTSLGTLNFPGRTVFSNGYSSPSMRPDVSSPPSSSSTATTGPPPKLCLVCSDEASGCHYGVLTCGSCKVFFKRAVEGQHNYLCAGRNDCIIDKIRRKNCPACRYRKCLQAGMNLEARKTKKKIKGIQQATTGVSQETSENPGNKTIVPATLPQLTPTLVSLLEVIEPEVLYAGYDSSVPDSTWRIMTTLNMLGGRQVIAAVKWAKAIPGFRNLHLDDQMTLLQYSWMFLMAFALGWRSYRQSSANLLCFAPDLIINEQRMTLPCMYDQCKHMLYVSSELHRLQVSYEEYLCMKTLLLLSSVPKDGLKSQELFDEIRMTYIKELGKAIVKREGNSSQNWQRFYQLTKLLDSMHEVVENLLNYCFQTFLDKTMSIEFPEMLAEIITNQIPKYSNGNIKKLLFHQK

[3] = target: Glucocorticoid receptor (Homo sapiens) (UniProt P04150); experiment: GR-EFC Redistribution (AID 451; calls by dose curve; further: potency means the concentration at half of the fitted maximal effect); conditions: CHO-K1 GR-EFC translocation, beta-gal luminescence, 2 h
Summary of the method: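 CHO-K1 cells expressing nuclear EA and GR-ED fragments of b-gal; compounds titrated up to 46 uM final, 2 h at 37 C. GR nuclear translocation read as complemented b-gal luminescence after 1 h RT detection.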

[4] = target: Mitogen-activated protein kinase 10 (Mus musculus) (UniProt Q61831); experiment: JNK3 AlphaScreen Assay (AID 530); conditions: JNK3 lysate, c-Jun phosphorylation; series mostly up to 11.4 µM;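 further: kinase came from lysate of stimulated human HepG2 cells; signal reports phosphorylation of biotinylated GST-cJun 1-79 at Ser73 with 10 µM ATP; on the % scale 0 is the no-effect control and ±100 the full control effect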
Summary of the method: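 HepG2 lysate (IL-1b/TNFa pre-activated) + biotin-GST-cJun 1-79 + anti-pSer73 cJun; cpd titration, 15 min RT; ATP 10 uM start; Tris pH 7.6, MgCl2, DTT, vanadate; beads in EDTA buffer; AlphaScreen.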

[5] = target: 3',5'-cyclic-AMP phosphodiesterase 4B (Homo sapiens) (UniProt Q07343); experiment: qHTS Assay for Inhibitors of PDE-IV (AID 607; active means well fitted activation curve with a large enough effect in the main read-out, with a control signal flat, not every such curve was filed as active; further: % of control where 0% means no effect); conditions: HEK293 ACTOne CNG channel cells, membrane potential fluorescence; series mostly up to 22.9 µM
Sequence of 3',5'-cyclic-AMP phosphodiesterase 4B (Homo sapiens) (Q07343 whole entry, looked up): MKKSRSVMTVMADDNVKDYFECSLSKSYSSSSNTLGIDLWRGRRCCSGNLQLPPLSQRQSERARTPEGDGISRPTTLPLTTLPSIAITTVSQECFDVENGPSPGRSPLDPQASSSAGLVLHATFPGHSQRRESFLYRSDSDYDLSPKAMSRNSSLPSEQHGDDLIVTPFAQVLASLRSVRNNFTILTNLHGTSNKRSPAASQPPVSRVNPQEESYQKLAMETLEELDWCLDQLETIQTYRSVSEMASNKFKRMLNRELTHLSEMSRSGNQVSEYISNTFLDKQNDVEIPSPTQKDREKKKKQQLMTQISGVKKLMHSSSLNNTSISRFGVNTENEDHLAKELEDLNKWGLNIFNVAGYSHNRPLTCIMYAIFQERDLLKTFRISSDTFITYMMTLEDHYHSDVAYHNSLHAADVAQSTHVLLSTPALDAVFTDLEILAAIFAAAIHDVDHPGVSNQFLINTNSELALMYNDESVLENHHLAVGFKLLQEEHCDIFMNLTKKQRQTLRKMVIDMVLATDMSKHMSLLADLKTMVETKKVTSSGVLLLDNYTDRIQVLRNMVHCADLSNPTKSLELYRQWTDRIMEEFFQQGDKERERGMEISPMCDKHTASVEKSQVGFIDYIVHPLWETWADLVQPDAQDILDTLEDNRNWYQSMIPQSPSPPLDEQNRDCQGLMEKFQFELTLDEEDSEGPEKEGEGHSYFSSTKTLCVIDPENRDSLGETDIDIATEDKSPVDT
Summary of the method: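 ACTOne HEK293 cells carry a modified cAMP-gated CNG channel and express endogenous PDE4; plated 1000 cells/well, compounds up to 22.9 uM final. Membrane-potential dye fluorescence (ex 535/em 590) was read; parental cells received 10 uM forskolin + 100 uM RO 20-1724.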

[6] = target: Cytochrome P450 2C9 (Homo sapiens) (UniProt P11712); experiment: qHTS Assay for Inhibitors and Substrates of Cytochrome P450 2C9 (AID 883; active means well fitted curve in the direction sought with a large enough effect; an effect the other way counts as inactive or inconclusive; further: nearly all actives have a fitted effect of over 60% in size; further: potency means the concentration at half of the fitted maximal effect); conditions: recombinant CYP2C9, luciferin-H luminescence, 60 min; series mostly up to 11.4 µM
Sequence of Cytochrome P450 2C9 (Homo sapiens) (P11712 whole entry, looked up): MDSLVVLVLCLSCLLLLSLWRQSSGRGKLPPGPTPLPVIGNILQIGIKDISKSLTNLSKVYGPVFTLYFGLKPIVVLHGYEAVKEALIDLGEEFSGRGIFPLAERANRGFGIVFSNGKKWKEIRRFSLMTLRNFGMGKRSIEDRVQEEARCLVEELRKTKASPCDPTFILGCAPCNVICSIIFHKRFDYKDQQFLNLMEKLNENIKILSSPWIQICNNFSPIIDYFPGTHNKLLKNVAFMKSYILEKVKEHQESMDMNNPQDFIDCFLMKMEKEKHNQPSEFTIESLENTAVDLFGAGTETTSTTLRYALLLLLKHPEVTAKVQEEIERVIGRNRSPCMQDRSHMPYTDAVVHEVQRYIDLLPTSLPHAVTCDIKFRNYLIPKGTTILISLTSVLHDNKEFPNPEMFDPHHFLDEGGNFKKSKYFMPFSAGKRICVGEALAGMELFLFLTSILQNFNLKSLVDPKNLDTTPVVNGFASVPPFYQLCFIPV
Summary of the method: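 Human CYP2C9 (10nM) with Luciferin-H at 100uM (its KM) in 25mM KPO4; compound preincubated 10 min at 37C, then NADPH regeneration for 60 min at 37C. Luciferin read by luminescence after detection reagent; normalized to 57uM sulphaphenazole as full inhibition.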

[7] = target: Cytochrome P450 3A4 (Homo sapiens) (UniProt P08684); experiment: qHTS Assay for Activators of Cytochrome P450 3A4 (AID 885; active means well fitted curve in the direction sought with a large enough effect; an effect the other way counts as inactive or inconclusive; further: nearly all actives have a fitted effect of over 65% in size); conditions: recombinant CYP3A4, Luciferin-PPXE luminescence, 60 min; series mostly up to 11.4 µM
Sequence of Cytochrome P450 3A4 (Homo sapiens) (P08684 whole entry, looked up): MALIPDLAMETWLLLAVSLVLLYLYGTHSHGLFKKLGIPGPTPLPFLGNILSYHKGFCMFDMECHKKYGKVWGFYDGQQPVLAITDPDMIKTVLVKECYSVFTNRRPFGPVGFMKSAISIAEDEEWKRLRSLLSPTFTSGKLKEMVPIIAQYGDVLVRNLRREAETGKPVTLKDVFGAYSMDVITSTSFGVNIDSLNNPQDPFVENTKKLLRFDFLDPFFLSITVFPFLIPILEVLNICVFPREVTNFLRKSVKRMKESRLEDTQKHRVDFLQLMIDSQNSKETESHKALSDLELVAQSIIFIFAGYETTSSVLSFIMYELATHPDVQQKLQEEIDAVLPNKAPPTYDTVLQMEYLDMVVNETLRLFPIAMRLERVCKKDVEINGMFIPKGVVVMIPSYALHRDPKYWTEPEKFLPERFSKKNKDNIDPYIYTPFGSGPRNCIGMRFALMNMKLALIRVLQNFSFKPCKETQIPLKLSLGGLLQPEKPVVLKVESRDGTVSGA
Summary of the method: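 CYP3A4 activity: Luciferin-PPXE O-dealkylation, 25uM substrate, 200mM KPO4, RT throughout. Read-out is luciferase luminescence; higher values reflect activation.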

[8] = target: Cytochrome P450 2C19 (Homo sapiens) (UniProt P33261); experiment: qHTS Assay for Inhibitors and Substrates of Cytochrome P450 2C19 (AID 899; active means well fitted curve in the direction sought with a large enough effect; an effect the other way counts as inactive or inconclusive; further: nearly all actives have a fitted effect of over 60% in size; further: potency means the concentration at half of the fitted maximal effect); conditions: recombinant CYP2C19, luciferin-H EGE luminescence; series mostly up to 11.4 µM
Sequence of Cytochrome P450 2C19 (Homo sapiens) (P33261 whole entry, looked up): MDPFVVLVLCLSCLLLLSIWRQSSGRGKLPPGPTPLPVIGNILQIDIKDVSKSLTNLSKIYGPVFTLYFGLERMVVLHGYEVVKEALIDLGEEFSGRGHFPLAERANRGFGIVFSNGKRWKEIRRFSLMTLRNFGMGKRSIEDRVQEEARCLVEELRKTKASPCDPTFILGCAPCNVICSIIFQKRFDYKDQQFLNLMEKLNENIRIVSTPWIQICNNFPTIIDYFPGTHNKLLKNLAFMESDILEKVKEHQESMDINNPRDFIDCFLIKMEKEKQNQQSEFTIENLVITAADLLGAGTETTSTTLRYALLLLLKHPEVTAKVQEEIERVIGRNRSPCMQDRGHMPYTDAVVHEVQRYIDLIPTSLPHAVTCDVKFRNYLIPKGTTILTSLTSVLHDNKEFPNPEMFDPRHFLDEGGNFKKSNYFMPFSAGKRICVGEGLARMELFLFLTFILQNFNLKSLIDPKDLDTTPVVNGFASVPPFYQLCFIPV
Summary of the method: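 5 nM human CYP2C19 with 10uM Luciferin-H EGE (at KM) in 50mM KPO4, compound preincubated 10 min at 37C, then NADPH regeneration for 60 min at 37C. Luciferin read by luminescence after detection reagent; normalized to 57uM ketoconazole as full inhibition.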

[9] = AP1 Signaling Pathway (AID 357); conditions: ME-180 AP-1-bla reporter, EGF-induced, beta-lactamase ratio, 5 h;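 further: ME-180 reporter cells stimulated with EGF at its EC50 level; on the % scale 0 is the no-effect control and ±100 the full control effect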
Summary of the method: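 A ratiometric CCF4 readout (405 nm excitation; 460 and 530 nm emission) quantified AP-1-driven beta-lactamase in ME-180 cells after 5 h with compound and EC50 EGF; AC50 values were derived for activators and inhibitors.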

[10] = target: Cytochrome P450 1A2 (Homo sapiens) (UniProt P05177); experiment: p450-cyp1a2 (AID 410; calls by dose curve; further: potency means the concentration at half of the fitted maximal effect;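 on activity change, negative = inhibition: -100% = full effect of reference inhibitor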); conditions: recombinant CYP1A2, luciferin-ME demethylation, luminescence; series mostly up to 11.4 µM
Sequence of Cytochrome P450 1A2 (Homo sapiens) (P05177 whole entry, looked up): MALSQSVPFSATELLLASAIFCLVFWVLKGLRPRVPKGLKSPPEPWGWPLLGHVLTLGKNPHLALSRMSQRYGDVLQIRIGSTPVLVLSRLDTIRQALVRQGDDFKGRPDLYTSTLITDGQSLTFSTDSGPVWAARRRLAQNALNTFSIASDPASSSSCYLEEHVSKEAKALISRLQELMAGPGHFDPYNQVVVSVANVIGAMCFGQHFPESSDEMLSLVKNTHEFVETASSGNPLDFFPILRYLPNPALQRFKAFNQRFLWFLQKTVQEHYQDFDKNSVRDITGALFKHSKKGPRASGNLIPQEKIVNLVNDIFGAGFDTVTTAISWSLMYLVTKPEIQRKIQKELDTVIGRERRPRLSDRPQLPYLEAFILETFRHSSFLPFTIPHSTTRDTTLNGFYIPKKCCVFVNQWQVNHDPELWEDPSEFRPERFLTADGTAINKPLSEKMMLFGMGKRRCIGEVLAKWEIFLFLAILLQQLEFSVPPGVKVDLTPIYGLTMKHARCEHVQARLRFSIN
Summary of the method: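 Read-out is luminescence from luciferin produced by CYP1A2 demethylation of Luciferin-ME (100uM, at Km). Detection reagent stopped the 60 min NADPH-dependent reaction; signals were normalized to 57 uM furafylline.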

[11] = NFAT Signaling Pathway (AID 444); conditions: Jurkat NFAT-bla M1, carbachol, beta-lactamase ratio, 5 h;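 further: carbachol stimulus at about its EC50 of 1 µM final; on the % scale 0 is the no-effect control and ±100 the full control effect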
Summary of the method: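 Jurkat cells with NFAT-driven β-lactamase reporter and co-expressed M1 receptor, stimulated with carbachol (final 1 uM, ~EC50), compound titration, 5 h at 37 °C. CCF4 loaded 1 h at RT; 460/530 nm ratio gave %activity and AC50.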

[12] = Stat Signaling Pathway (AID 446); conditions: ME-180 (cervical carcinoma) SIE beta-lactamase reporter, IL-6 stimulated, 5 h;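 further: ME-180 cervical cancer cells given 40 pM IL-6 alongside compound; SIE-controlled beta-lactamase reporter measured as 460/530 nm FRET emission ratio; on the % scale 0 is the no-effect control and ±100 the full control effect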
Summary of the method: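 Compound effects on IL-6-induced STAT reporter activity were measured in ME-180 cells. After overnight culture, cells were co-treated with 40 pM IL-6 for 5 hrs before beta-lactamase substrate loading at room temperature.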

[13] = target: Cytochrome P450 2D6 (Homo sapiens) (UniProt P10635); experiment: qHTS Assay for Inhibitors and Substrates of Cytochrome P450 2D6 (AID 891; active means well fitted curve in the direction sought with a large enough effect; an effect the other way counts as inactive or inconclusive; further: nearly all actives have a fitted effect of over 60% in size; further: potency means the concentration at half of the fitted maximal effect); conditions: recombinant CYP2D6, luciferin-ME EGE luminescence; series mostly up to 11.4 µM
Sequence of Cytochrome P450 2D6 (Homo sapiens) (P10635 whole entry, looked up): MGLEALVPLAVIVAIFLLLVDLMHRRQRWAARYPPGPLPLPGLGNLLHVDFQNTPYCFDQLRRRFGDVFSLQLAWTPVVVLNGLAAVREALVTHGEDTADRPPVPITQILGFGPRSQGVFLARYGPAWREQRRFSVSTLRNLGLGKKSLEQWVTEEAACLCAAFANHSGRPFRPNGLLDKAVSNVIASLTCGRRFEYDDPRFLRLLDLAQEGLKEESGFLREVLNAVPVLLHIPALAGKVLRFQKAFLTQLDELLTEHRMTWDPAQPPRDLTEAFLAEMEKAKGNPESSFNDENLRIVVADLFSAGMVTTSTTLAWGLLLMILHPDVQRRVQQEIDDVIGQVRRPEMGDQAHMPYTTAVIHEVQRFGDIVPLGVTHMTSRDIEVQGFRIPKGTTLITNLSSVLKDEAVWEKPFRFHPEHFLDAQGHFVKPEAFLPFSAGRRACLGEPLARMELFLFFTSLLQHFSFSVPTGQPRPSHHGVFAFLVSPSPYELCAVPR
Summary of the method: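 Luminescent read-out of luciferin formed by 5 nM human CYP2D6 demethylating 30 uM Luciferin-ME EGE (Km level) over 60 min at room temperature after NADPH regeneration addition. Data normalized to full inhibition by 1.43 uM quinidine.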

[14] = target: ATP-dependent 6-phosphofructokinase (Trypanosoma brucei brucei) (UniProt O15648); experiment: qHTS Assay to Find Inhibitors of T. brucei phosphofructokinase: hit validation (AID 492961; active means well fitted curve in the direction sought with a large enough effect; an effect the other way counts as inactive or inconclusive); conditions: T. brucei PFK, ADP-Glo luminescence; series mostly up to 51.4 µM
Sequence of ATP-dependent 6-phosphofructokinase (Trypanosoma brucei brucei) (O15648 whole entry, looked up): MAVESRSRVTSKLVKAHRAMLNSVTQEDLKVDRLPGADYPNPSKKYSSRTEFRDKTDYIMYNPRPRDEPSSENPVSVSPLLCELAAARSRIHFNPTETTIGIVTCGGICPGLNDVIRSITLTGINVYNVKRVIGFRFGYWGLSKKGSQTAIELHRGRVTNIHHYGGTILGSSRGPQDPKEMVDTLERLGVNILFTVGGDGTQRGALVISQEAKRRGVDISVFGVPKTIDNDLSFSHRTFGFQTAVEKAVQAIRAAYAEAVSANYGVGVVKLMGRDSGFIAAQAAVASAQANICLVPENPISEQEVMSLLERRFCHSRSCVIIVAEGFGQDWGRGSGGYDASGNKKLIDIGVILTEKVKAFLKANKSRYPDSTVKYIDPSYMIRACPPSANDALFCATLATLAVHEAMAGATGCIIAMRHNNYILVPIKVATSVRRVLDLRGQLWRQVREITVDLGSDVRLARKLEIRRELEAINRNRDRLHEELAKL
Summary of the method: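 Compounds titrated; %activity normalized to 0x and 1x enzyme controls, curve-fitted. Readout: ADP-Glo luminescence after 45 min room-temperature reaction of 1.25 nM PFK, 0.1 mM ATP, 0.5 mM F6P, pH 8.0.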

[15] = qHTS profiling for inhibitors of Plasmodium falciparum proliferation (AID 504749; active means well fitted curve in the direction sought with a large enough effect; an effect the other way counts as inactive or inconclusive;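 further: 0% = DMSO vehicle and full inhibition = artemisinin control; nearly all actives have a fitted effect of over 60% in size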); conditions: P. falciparum in erythrocytes, SYBR Green DNA, 72 h
Summary of the method: (§1)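 SYBR Green fluorescence (ex 485 nm, em 535 nm) reports parasite DNA after 72 h compound exposure of infected red cells at 0.3% parasitemia, 2.5% hematocrit; signal normalized to 0.29 uM artemisinin and vehicle wells.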

[16] = system: ATS189; experiment: as above; conditions: P. falciparum in erythrocytes, SYBR Green DNA, 72 h; series mostly up to 28.7 µM
Summary of the method: as §1

[17] = system: CP192; experiment: as above; conditions: P. falciparum in erythrocytes, SYBR Green DNA, 72 h; series mostly up to 28.7 µM
Summary of the method: as §1

[18] = system: CP201; experiment: as above; conditions: P. falciparum in erythrocytes, SYBR Green DNA, 72 h; series mostly up to 28.7 µM
Summary of the method: as §1

[19] = system: CP247; experiment: as above; conditions: P. falciparum in erythrocytes, SYBR Green DNA, 72 h; series mostly up to 28.7 µM
Summary of the method: as §1

[20] = at 7.69 µM (top of the series) unless noted
[21] = at 28.7 µM (top of the series), parasite line A

For Cc1cc(O)c(C(C)C)cc1C1(c2cc(C(C)C)c(O)cc2C)OC(=O)c2ccccc21, the Potency [1] was greater than 11.4 µM, the Potency [2] was greater than 46 µM and the Potency [3] was greater than 9.22 µM. For the same compound, the Potency [4] was “inactive”, the Potency [5] was “inactive” and the Potency [6] was 0.316 µM (active). For the same compound, the Potency [7] was “inactive” and the Potency [8] was 3.16 µM (active).

In the case of Oc1ccc([C@@H]2CNCCc3c2cc(O)c(O)c3Cl)cc1, the activity change, negative = inhibition [9, 20] is reported as -5.37% [at 38 µM], the Potency [10] is reported as “inactive” and the activity change, negative = inhibition [11, 20] is reported as 1.42% [at 38 µM]. The activity, negative = inhibition [12, 20] was 18.7% [at 38 µM], the Potency [2] was greater than 46 µM and the Potency [3] was greater than 46 µM. For the same compound, the Potency [4] was “inactive”, the Potency [5] was “inactive” and the Potency [7] was “inactive”. The Potency [13] was 3.16 µM (active).

OC[C@H](S)CS gave a Potency [1] greater than 11.4 µM, an activity, negative = inhibition [12, 20] of 5.31% and a Potency [2] greater than 46 µM. The Potency [3] was greater than 9.22 µM, the Potency [4] was “inactive” and the Potency [5] was “inactive”. For the same compound, the outcome [14] was “inactive”, the activity, negative = inhibition [15, 21] was -3.06% and the Potency [16] was “inactive”. The Potency [17] was “inactive”, the Potency [18] was “inactive” and the Potency [19] was “inactive”.

For Cc1cc2ccc(OC(=O)c3ccc(N=C(N)N)cc3)cc2oc1=O, the activity change, negative = inhibition [9, 20] was 5.35%, the Potency [10] was 2.51 µM (active) and the activity change, negative = inhibition [11, 20] was -22.4%. The activity, negative = inhibition [12, 20] was -1.77%, the Potency [2] was greater than 46 µM and the Potency [3] was greater than 9.22 µM. For the same compound, the Potency [4] was “inactive” and the Potency [5] was “inactive”.

With O=C(O)/C=C(/C(=O)O)[C@]12CCN3CC4=CCO[C@@H]5CC(=O)N[C@@H]1[C@H]5[C@H]4C[C@H]32 the activity change, negative = inhibition [9, 20] was 9.14%, the activity change, negative = inhibition [10] was -15% [at 2.29 µM] and the activity change, negative = inhibition [11, 20] was -1.3%. The activity, negative = inhibition [12, 20] was -7.59%, the Potency [2] was greater than 46 µM and the Potency [3] was greater than 9.22 µM. The Potency [4] was “inactive” and the Potency [5] was “inactive”.

In the case of C[N+]1(NCC[N@@+]2(C)CCc3ccccc3C2)CCCCC1, the activity change, negative = inhibition [9, 20] is reported as -4.59%, the Potency [10] is reported as “inactive” and the activity change, negative = inhibition [11, 20] is reported as -23.2%. The activity, negative = inhibition [12, 20] was 7.24%, the Potency [2] was greater than 46 µM and the Potency [3] was greater than 9.22 µM. The Potency [4] was “inactive” and the Potency [5] was “inactive”.

In the case of N[C@H](COP(=O)(O)O)C(=O)O, the activity change, negative = inhibition [9, 20] is reported as -5.61% [at 38 µM], the Potency [10] is reported as “inactive” and the activity change, negative = inhibition [11, 20] is reported as 1.24% [at 38 µM]. It also gave an activity, negative = inhibition [12, 20] of 20.2% [at 38 µM], a Potency [2] greater than 46 µM and a Potency [3] greater than 46 µM. For the same compound, the Potency [5] was “inactive”, the Potency [6] was “inactive” and the Potency [13] was “inactive”. The Potency [8] was “inactive”, the outcome [14] was “inactive” and the activity, negative = inhibition [15, 21] was 15.2%. For the same compound, the activity, negative = inhibition ([15]; at 28.7 µM (top of the series), parasite line B) was 6.94%, the Potency [16] was “inactive” and the Potency [17] was “inactive”. The Potency [18] was “inactive” and the Potency [19] was “inactive”.

In the case of COc1cc2nc(N(C)CCCNC(=O)[C@@H]3CCCO3)nc(N)c2cc1OC, the activity change, negative = inhibition [9, 20] is reported as 7.7% [at 17.2 µM], the Potency [10] is reported as “inactive” and the activity change, negative = inhibition [11, 20] is reported as -29.6% [at 17.2 µM]. It also gave an activity, negative = inhibition [12, 20] of 2.71% [at 17.2 µM], a Potency [2] greater than 20.6 µM and a Potency [3] greater than 20.6 µM. The Potency [4] was “inactive”, the Potency [5] was “inactive” and the outcome [14] was “inactive”. The activity, negative = inhibition ([15]; at 12.8 µM (top of the series), parasite line A) was 3.61%, the activity, negative = inhibition ([15]; at 12.8 µM (top of the series), parasite line B) was 7.55% and the Potency [16] was “inactive”. For the same compound, the Potency [17] was “inactive”, the Potency [18] was “inactive” and the Potency [19] was “inactive”.

For Cc1nnc(SCC2=C(C(=O)O)N3C(=O)[C@@H](NC(=O)Cn4cnnn4)[C@@H]3SC2)s1, the activity change, negative = inhibition ([9]; at 17.2 µM (top of the series)) was 3.67%, the activity change, negative = inhibition ([9]; at 38 µM (top of the series)) was 2.44% and the Potency [10] was “inactive”. For the same compound, the activity change, negative = inhibition ([11]; at 17.2 µM (top of the series)) was 2.74%, the activity change, negative = inhibition ([11]; at 38 µM (top of the series)) was -2.96% and the activity, negative = inhibition ([12]; at 17.2 µM (top of the series)) was 8.89%. For the same compound, the activity, negative = inhibition ([12]; at 38 µM (top of the series)) was -5.18%, the Potency [4] was “inactive” and the Potency [5] was “inactive”. For the same compound, the Potency [7] was “inactive”.

— PubChem BioAssay (NCATS)
